# D1 allo mod: D1 dopamine receptor (human) allosteric modulation. P21728. HEK293 D1, CRE-luciferase, dopamine EC30 potentiation; actives deviate in either direction. B-score at 10 µM. 58,000 tested, 5.9% active;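 active = luminescence count or its row- and column-corrected plate score outside the 99.7% band of the plate's sample wells, on either side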
# ROCK2 inh: blocks human Rho kinase 2 activity; inhibition, % at 6 µM; AID 604; 60,000 tested, 0.35% active; purified ROCK2, Kinase-Glo ATP depletion luminescence; O75116;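 active = inhibition above the screen-wide mean inhibition plus 3 SD, cut at about 18% in these data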;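 note: plate controls were DMSO wells for no effect and Y-27632 control wells after no-enzyme background subtraction for full effect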
# DAT uptake mod: modulates human dopamine transporter uptake under cocaine | B-score at 10 µM | 110,000 tested, 1.3% active | LLC-PK1 hDAT cells, [14C]-dopamine uptake with cocaine IC80; actives deviate in either direction | Q01959;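 active = Z score or B-score, a plate-position-corrected score, falls beyond the plate's 99.7% confidence bounds, in either direction; inactive = both scores lie inside the 99.7% bounds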;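 note: scored against the spread of the other compound wells on the same plate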
# JNK3 inh: inhibitors of human JNK3 kinase | purified JNK3 kinase activity, HTS | inhibition, % at 8 µM | P53779 | 60,000 tested, 0.61% active; in the data active = inhibition above about 17%;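 note: 0% = DMSO and 100% = reference inhibitor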
# Target sequence (P53779 whole entry, looked up): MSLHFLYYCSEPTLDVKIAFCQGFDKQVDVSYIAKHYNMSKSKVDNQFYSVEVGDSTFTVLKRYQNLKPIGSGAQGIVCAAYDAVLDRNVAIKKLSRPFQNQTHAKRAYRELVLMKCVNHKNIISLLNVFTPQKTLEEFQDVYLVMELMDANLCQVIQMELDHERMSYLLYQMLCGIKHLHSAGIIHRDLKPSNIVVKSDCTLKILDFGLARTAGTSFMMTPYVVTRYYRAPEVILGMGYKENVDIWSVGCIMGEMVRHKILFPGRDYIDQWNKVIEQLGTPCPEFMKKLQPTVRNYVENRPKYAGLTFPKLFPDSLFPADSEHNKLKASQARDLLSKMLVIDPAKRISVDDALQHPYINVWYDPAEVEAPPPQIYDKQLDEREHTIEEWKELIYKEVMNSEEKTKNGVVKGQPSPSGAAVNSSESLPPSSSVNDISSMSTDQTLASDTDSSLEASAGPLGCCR
# PKA kinase inh: blocks human protein kinase A activity | P17612 | PKA Kemptide phosphorylation, Kinase-Glo ATP luminescence | inhibition, % at 6 µM | 65,000 tested, 0.1% active | AID 524;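 active = inhibition above the screen-wide mean inhibition plus 3 SD, cut at about 21% in these data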
# D1 PAM confirm: confirmation of human D1 dopamine receptor allosteric modulators; shares compounds with D1 allo mod; HEK293 D1 CRE-luciferase, dopamine EC30 potentiation; stronger effect = higher value; luminescence at 10 µM; 2,200 tested, 88% active; AID 642;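 active = luminescence in either of two replicates above the same-plate mean plus 3 SD of the low-dose dopamine control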
# D1 no dopamine: D1 (human) signaling in absence of dopamine; shares compounds with D1 allo mod; HEK293 D1 CRE-luciferase, luminescence, no dopamine; stronger effect = higher value; luminescence at 10 µM; 1,900 tested, 0.8% active; AID 646; in the data active = luminescence above about 3900
# Isoprot counter: isoproterenol response counter-screen activity for D1 modulators; HEK293 D1 CRE-luciferase, isoproterenol EC30 counter-screen; calls only at 10 µM; 2,200 tested, 63% active; shares compounds with D1 allo mod;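 active = luminescence in either replicate above plate mean of wells with a partly effective reference agonist dose plus 3 SD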;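 note: isoproterenol raises cAMP through native beta-adrenoceptor Gs so signal bypasses D1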
# Starred values were filed as active, the others as inactive; i = inactive; . = no result shown; + = active, no number. The sample as a whole holds a higher share of hits than the screen did.
SMILES,D1 allo mod,ROCK2 inh,DAT uptake mod,JNK3 inh,PKA kinase inh,D1 PAM confirm,D1 no dopamine,Isoprot counter
COc1cc2c(cc1OC)CN(CC(=O)NC(=O)NCc1ccco1)CC2,6.8*,3,0.68,3,2,8812*,.,i
COC(=O)C1=C(CCc2ccccc2)NC(=O)NC1c1ccc(Cl)cc1 (configuration not stated),.,.,1.4,.,.,.,.,.
c1ccc(Cn2cc(CNc3ccccc3)nn2)cc1,.,.,0.55,.,.,.,.,.
CCOC(=O)N1CCC(N2Cc3cccc(C(=O)NC(C)c4ccc5c(c4)OCCO5)c3C2=O)CC1 (configuration not stated),2.4*,-2,0.22,4,4,8332*,1632,i
C=CCn1c(=O)c2c(C)c(C)sc2n2c(Nc3ccc(OC)cc3)nnc12,3.3*,7,-0.59,-1,4,10192*,1584,i
COc1ccc(-c2cc(-c3ccccc3O)[nH]n2)cc1OC,3.4*,12,-0.12,5,11,8764*,1644,+
C=CCn1c2ccccc2c2nnc(SCC(=O)NC(C(=O)OC)C(C)C)nc21 (configuration not stated),4.4*,4,0.61,5,7,7244*,1452,i
COc1ccc(-n2nc3ccccc3n2)cc1,3.2*,8,0.31,14,6,10504*,1592,i
COC(=O)C1=C(C(=O)OC)[N+]2=C3N(C(=O)NC2(C)C)[C@H](CO)C[C@@]32c3ccccc3N(Cc3ccccc3)[C@@H]12,.,.,1,.,.,.,.,.
Cc1cccc(C)c1NC(=O)C(c1ccc(Cl)cc1Cl)N1CCCCC1 (configuration not stated),.,.,-0.39,.,.,.,.,.
NC(=O)c1oc2ccccc2c1NC(=O)c1ccc(F)cc1,4.5*,4,0.9,26*,2,7528*,1648,i
Cc1nn(CC#N)c(=O)n1-c1ccc(F)cc1,.,.,-0.6,.,.,.,.,.
Cc1cc(C)n(-c2ccc(C(=O)N3CCc4ccccc43)cc2)n1,0.38,7,0.19,-7,9,.,.,.
C(=N\C(/N=C/c1ccco1)c1ccco1)/c1ccco1,8.8*,6,-0.96,0,6,17580*,1572,i
O=C(NCC1CC1)C1CCCN(S(=O)(=O)c2ccc(-n3cnnn3)cc2)C1 (configuration not stated),.,7,-0.11,5,5,.,.,.
CCOc1nc(NCCc2ccc(OC)c(OC)c2)nc(N2CCN(c3ccc(OC)cc3)CC2)n1,.,.,-1.2,.,.,.,.,.
CN1CCN(c2ccc(Cl)cc2NC(=O)c2cccc(S(=O)(=O)N(C)C)c2)CC1,5.2*,3,0.26,4,8,13264*,1580,i
CC1(c2nnc(-c3cccc(Cl)c3)o2)CC(c2ccc(Br)cc2)=NO1 (configuration not stated),.,.,-0.79,.,.,.,.,.
C=CCc1c(C)nc(SC)nc1Nc1ccc(C(=O)O)cc1,8.2*,5,0.055,4,9,11532*,.,i
CCC(C)[C@H](NC(=O)NCC1CCCO1)C(=O)OC (some centres not stated),0.14,4,-0.52,1,14,.,.,.
O=S(=O)(Nc1ccncc1Cl)c1ccccc1,.,.,-0.011,.,.,.,.,.
O=C(OCC1CC(c2ccccn2)=NO1)c1ccc(Br)cc1 (configuration not stated),0.1,1,0.011,9,10,.,.,.
CCCCCCn1c(N(CC)CC)nc2c1c(=O)[nH]c(=O)n2C,1.9,-3,0.6,5,6,.,.,.
COc1ccc(NC(=O)C2CC(=O)OC2(C)C)cc1 (configuration not stated),0.4,5,0.35,0,8,.,.,.
COc1ccc(OCCn2cc(/C(N)=N/O)c3ccccc32)cc1,.,.,1.4,.,.,.,.,.
SMILES,D1 allo mod,ROCK2 inh,DAT uptake mod,JNK3 inh,PKA kinase inh,D1 PAM confirm,D1 no dopamine,Isoprot counter
CCOc1ccc(Nc2oc(-c3cccs3)nc2C#N)cc1,5.8*,2,0.18,5,4,11044*,1540,+
COc1cccc(N2CCN(Cc3nc(N)nc(N4CCCc5ccccc54)n3)CC2)c1,4.9*,8,1.9,2,10,11368*,1496,+
CC1CCCCN1C(=O)CSc1nc(C2CC2)nc2c1cnn2-c1ccccc1 (configuration not stated),4*,.,-0.27,.,-7,7396*,1340,i
CCS(=O)(=O)CCSc1nc2c(cc1C#N)CCCC2,5.5*,-1,1.4,-8,-5,19348*,1760,+
COc1cc2c(C)nc(C)c(C#N)c2cc1OC,3.8,5,-0.16,1,2,.,.,.
COC(=O)c1oc2ccc(Br)cc2c1-n1cccc1,8.3*,-1,0.013,-2,1,6260*,1564,+
Cc1ccc(S(=O)(=O)N(C)c2ccc(C(=O)N3CCN(Cc4ccc5c(c4)OCO5)CC3)cc2)cc1,.,.,0.57,.,.,.,.,.
COc1cc(OC)c2c3c(c(C4CCCCC4)nc2c1)CCC3,.,.,-0.79,.,.,.,.,.
CCN(CC)CCN1C(=O)C(=O)/C(=C(/O)c2cnn(-c3ccccc3)c2C)C1c1ccc(C)o1 (configuration not stated),.,.,-0.77,.,.,.,.,.
N=c1c(C(=O)NCc2ccccc2)cc2c(=O)n3ccccc3nc2n1Cc1ccco1,-0.49,5,1.6,0,7,.,.,.
COCCN(C(=O)C(C)C)c1nnc(-c2cccc(C)c2)s1,-0.26,.,2,.,4,.,.,.
Cc1ccc(Nc2nc(N)nc(CSc3nnnn3-c3ccccc3)n2)cc1,7.1*,-1,-0.17,-2,2,9096*,.,i
Cc1cc(C(=O)Nc2ccc(S(=O)(=O)Nc3nccs3)cc2)c(C)o1,8.4*,2,-0.48,2,-1,16172*,1476,+
S=C(NC1CCCCC1)c1ccc2c(c1)OCO2,.,.,-1.3,.,.,.,.,.
O=C(c1ccco1)N1CCN(S(=O)(=O)c2ccc3c(c2)CCN3C(=O)C2CCC2)CC1,2.6*,6,0.89,12,8,11588*,1732,+
CN1CCN(CCNC(=O)c2cc3c(=O)n(C)c4ccccc4c3n2C)CC1,4.6*,4,0.45,-2,11,5788,.,i
O=C(Nc1ccccc1Oc1ccccc1)c1cnccn1,4.1*,0,-0.76,0,0,9216*,1488,i
N#CC1=C(N)Oc2n[nH]c(-c3ccccc3)c2C1c1ccncc1 (configuration not stated),0.39,-2,-0.27,-3,-4,.,.,.
Cc1sc2ncnc(SCC(=O)N3CCCC3)c2c1C,2.3*,4,1.4,0,10,7900*,1616,i
COc1ccc(NC2c3ncccc3C(=O)N2Cc2ccccc2)c(OC)c1 (configuration not stated),19*,-9,0.34,1,1,14524*,1572,+
Cc1ccc(C(=O)Nc2cnc3sc(C)nn3c2=O)cc1,0.045,6,0.67,5,9,.,.,.

# Source: PubChem (several laboratories)
